Assay outcomes from PubChem BioAssay.
Most compounds without a hit are left out; they make up all but 8% or so of the library.
HCV inhibitor: blocks hepatitis C virus; Huh7.5.1 HCVcc-Cre infection, luciferase reporter, 44 h; Potency, µM (series often up to 41.8 µM), actives largely listed as inhibitors; 340,000 compounds, 3.4% hits; AID 651820; active = well fitted inhibition curve with a large enough effect; inconclusive = small, poorly fitted or top-dose-only effect, or another doubt; inactive = no such curve, though single readings can be large or run the other way
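After 44 h co-culture of compound, cells and HCVcc-Cre (~0.5 moi), substrate is added for 15 min at room temperature and luciferase measured over 15 sec. Cells were seeded at 1,000/well and pre-cultured 4 h.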
HCMV inh: blocks human cytomegalovirus replication | activity change, negative = inhibition, % at 57.5 µM | 410,000 compounds, 4.5% hits | HFF cells, HCMV-luciferase reporter, 72 h; active compounds read low; in the data active = activity change below about -60%; inconclusive = no clear call, values can overlap the other calls; inactive = above about -39%
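Two-dose cell screen: HFF monolayers treated with compounds and infected with luciferase-expressing HCMV at 1 PFU/cell, 72 h at 37C, then lysed for luciferase measurement.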
SARS PLpro yeast: inhibitors of SARS-CoV papain-like protease in yeast. Potency, µM (highest dose often 32.9 µM), most hits filed as activators. S. cerevisiae expressing SARS-CoV PLpro, growth rescue. 330,000 compounds, 0.19% hits; calls by dose curve; note: nearly all actives have a fitted effect of over 55% in size
LASV entry inh: inhibitors of Lassa virus binding or cell entry; Potency, µM (doses to about 37.9 µM), actives largely listed as inhibitors; 300,000 compounds, 1.2% hits; Lassa virus pseudotype entry inhibition, cell reporter; calls by dose curve; tested in HEK293 cells; note: nearly all actives have a fitted effect of over 50% in size
MARV entry inh: blocks Marburg virus binding to or entry into cells; Marburg virus pseudotyped entry inhibition, cell reporter; 300,000 compounds, 1.8% hits; AID 540276; Potency, µM (doses to about 37.8 µM), actives largely listed as inhibitors; calls by dose curve; tested in HEK293 cells
FMDV antiviral: antivirals against foot and mouth disease virus; FMDV antiviral cell-based qHTS; Potency, µM (series often up to 57.9 µM), hits mostly inhibitors; 410,000 compounds, 1.2% hits; AID 1159524; calls by dose curve; tested in HEK293T cells; note: read-out not given here; nearly all actives have a fitted effect of over 45% in size
Numbers stand for hits; ! = not active in a repeat.

How did CCc1ccc(NC(=O)Cn2c(=O)n(CCCCC(=O)NCCc3ccc(Cl)cc3)c(=O)c3ccccc32)cc1 do in these assays?
HCMV inh: inactive; LASV entry inh: inactive; MARV entry inh: inactive; FMDV antiviral: inactive

How did Cc1cc(-c2ccccc2)nc(N/N=C/c2ccc(O)cc2)n1 do in these assays?
HCV inhibitor: 11µM; HCMV inh: inactive; SARS PLpro yeast: inactive; LASV entry inh: 8.9µM; MARV entry inh: inconclusive; FMDV antiviral: inactive

Results for O=c1cnnc(N/N=C/c2ccccn2)[nH]1 ?
HCV inhibitor: 6.31µM; HCMV inh: inactive; SARS PLpro yeast: inconclusive; FMDV antiviral: inactive

How did O=C(CCCCCN1C(=O)C2C3C=CC(C3)C2C1=O)Nc1nccs1 (stereo not given) do in these assays?
HCV inhibitor: inactive; HCMV inh: inactive; SARS PLpro yeast: inconclusive; FMDV antiviral: inactive

Results for Cc1noc(-c2ccc(-c3noc(-c4ccccc4)n3)cc2)n1 ?
HCMV inh: inactive; LASV entry inh: inactive; FMDV antiviral: inactive

Results for COCCCN=Cc1c(C)[nH]n(-c2ccc(Br)c(C)c2)c1=O ?
HCV inhibitor: inconclusive; HCMV inh: inactive; SARS PLpro yeast: inactive; LASV entry inh: 11µM; MARV entry inh: inconclusive; FMDV antiviral: inactive

How did COc1cc(OC)c(OC)cc1CN1CCc2nc(N3CCN(c4ccccc4F)CC3)ncc2C1 do in these assays?
HCMV inh: inactive; LASV entry inh: inactive; FMDV antiviral: 11µM

What do the screens show for `CC(=O)N1CCc2cc(S(=O)(=O)NC(C(=O)Nc3nc(C)cs3)C(C)C)ccc21` (stereo not given)?
HCV inhibitor: inactive; HCMV inh: -61; SARS PLpro yeast: inactive; LASV entry inh: inactive; MARV entry inh: inactive; FMDV antiviral: inactive

Results for NC(=S)Nc1cccc2cc3ccccc3cc12 ?
HCV inhibitor: inconclusive; HCMV inh: -105.4; SARS PLpro yeast: inactive; LASV entry inh: inactive; MARV entry inh: inactive; FMDV antiviral: inactive

How did COc1cccc(CCNc2ncnc3sc(C(=O)N4CCOCC4)c(C)c23)c1 do in these assays?
FMDV antiviral: inactive

How did CCc1ccc(NC(=O)Cn2c(=O)n(CCCCC(=O)NCCc3ccccc3)c(=O)c3ccccc32)cc1 do in these assays?
HCMV inh: inactive; LASV entry inh: inactive; MARV entry inh: inactive; FMDV antiviral: inactive

How did CSc1ccc(-c2nc3ccc(C)cn3c2Nc2ccccc2C)cc1 do in these assays?
HCMV inh: inactive; LASV entry inh: inactive; MARV entry inh: inactive; FMDV antiviral: inactive

How did Cc1ccc(Nc2c(-c3ccc(C)o3)nc3cccc(C)n23)cc1 do in these assays?
HCMV inh: inactive; LASV entry inh: inactive; MARV entry inh: inconclusive; FMDV antiviral: inactive

How did CN(C)CCC(c1ccc(Br)cc1)c1ccccn1 (stereo not given) do in these assays?
HCV inhibitor: inconclusive; HCMV inh: inconclusive; SARS PLpro yeast: inactive; LASV entry inh: inconclusive; MARV entry inh: 11.2µM!; FMDV antiviral: inactive

How did Cc1nn2c(=O)cc(COC(=O)c3ccc(NC(=O)c4cccs4)cc3)nc2s1 do in these assays?
HCMV inh: -100; LASV entry inh: inactive; FMDV antiviral: 14µM

What do the screens show for `N#Cc1ccc(C2=NC(C(F)(F)F)(C(F)(F)F)c3c(n(Cc4ccco4)c(=O)[nH]c3=O)N2)cc1`?
HCV inhibitor: inactive; HCMV inh: -85; SARS PLpro yeast: inactive; LASV entry inh: inactive; MARV entry inh: inactive; FMDV antiviral: inactive

How did COC(=O)c1cc2sccc2n1Cc1ccc(F)cc1Cl do in these assays?
HCMV inh: inactive; MARV entry inh: inactive; FMDV antiviral: inactive

What do the screens show for `COc1cc(NC(=O)c2cc(-c3cccnc3)nc3ccc(Br)cc23)cc(OC)c1`?
HCV inhibitor: inconclusive; HCMV inh: inactive; SARS PLpro yeast: inactive; LASV entry inh: 11.2µM; MARV entry inh: inconclusive; FMDV antiviral: inconclusive

Results for COc1cc2nc(CN3CC=C(c4ccccc4)CC3)[nH]c(=O)c2cc1OC ?
HCV inhibitor: 3.55µM; HCMV inh: -98.8; LASV entry inh: inconclusive; MARV entry inh: inactive; FMDV antiviral: inactive

Results for Cc1cc(C)cc(OCc2cc(=O)n3c(-c4ccccc4)csc3n2)c1 ?
HCMV inh: inactive; LASV entry inh: inactive; MARV entry inh: inactive; FMDV antiviral: inactive

Results for COc1ccc(OCC(=O)N2CCN(C(=O)c3ccc(OC)c(OC)c3)CC2)cc1 ?
HCMV inh: inactive; LASV entry inh: inactive; MARV entry inh: inconclusive; FMDV antiviral: inactive

Results for COc1ccc(C(=O)NCCc2nnc3n2CCN(CC2CC=CCC2)CC3)cc1 (stereo not given) ?
FMDV antiviral: inactive

Results for CC(C)(CO)NC(=O)c1cnn(-c2ncc3c(n2)-c2ccccc2CC3)c1C1CC1 ?
FMDV antiviral: inactive

What do the screens show for `C[C@H](O)[C@@H]1C(=O)N2CCc3ccc(-c4ccccc4)cc3[C@@H]2C[C@@H]1N(C)C(=O)Nc1cc(Cl)cc(Cl)c1`?
HCV inhibitor: 11.2µM; HCMV inh: inactive; FMDV antiviral: inactive

Results for O=c1c(-c2ccc(F)cc2)nc2cnc(N3CCNCC3)nc2n1-c1ccccc1 ?
FMDV antiviral: inactive

Results for Oc1c(Cl)cc(CN2CCOCC2)c2cccnc12 ?
HCV inhibitor: 2.51µM; HCMV inh: -99.2; SARS PLpro yeast: inactive; FMDV antiviral: inactive

Results for c1ccc2c(CCNc3ncnc4nc[nH]c34)c[nH]c2c1 ?
HCV inhibitor: 7.08µM; HCMV inh: inconclusive; SARS PLpro yeast: inactive; LASV entry inh: inconclusive; MARV entry inh: inactive; FMDV antiviral: inconclusive

What do the screens show for `O=C(O)c1ccc(NC2=C/C(=N/S(=O)(=O)c3cccs3)c3ccccc3C2=O)cc1`?
HCMV inh: inactive; FMDV antiviral: 10µM

What do the screens show for `COc1cccc(-c2nc(N3CCCC3)c3ccccc3n2)c1O`?
HCV inhibitor: 5µM; HCMV inh: inactive; SARS PLpro yeast: inactive; LASV entry inh: inactive; MARV entry inh: inactive; FMDV antiviral: inactive

How did O=C1C(c2ccc(C(F)(F)F)cc2)=C(Nc2ccc(Cl)cc2)c2ccccc21 do in these assays?
HCMV inh: inactive; LASV entry inh: inactive; MARV entry inh: inactive; FMDV antiviral: inactive

How did COc1ccc(-c2sc3cc4c(cc3c2C#CCO)OCO4)cc1 do in these assays?
HCV inhibitor: 11.2µM; HCMV inh: inactive; SARS PLpro yeast: inactive; FMDV antiviral: inactive

What do the screens show for `O=C(NC1CCN(Cc2ccccc2)CC1)c1cn(-c2ccccc2)nc1-c1cccnc1`?
HCV inhibitor: inactive; HCMV inh: inactive; SARS PLpro yeast: inactive; LASV entry inh: inactive; MARV entry inh: 11.2µM; FMDV antiviral: inactive

What do the screens show for `COC(=O)c1cnn(-c2ccc(C(=O)Nc3ccc(C(C)=O)cc3)cc2)c1N`?
HCMV inh: inactive; SARS PLpro yeast: inactive; LASV entry inh: inactive; FMDV antiviral: inactive

How did COc1ccc(NC(=O)c2cc([N+](=O)[O-])ccc2N2CCCCC2)cc1OC do in these assays?
HCV inhibitor: 25µM; HCMV inh: inactive; SARS PLpro yeast: inactive; LASV entry inh: inconclusive; MARV entry inh: inconclusive; FMDV antiviral: inactive
